Laboratory results taken from PubChem BioAssay (Tox21).
A number with no mark means an inactive call. The source made the active and inactive calls. The call rests on the fitted dose curve; in most records, active means well fitted curve in the direction sought with a large enough effect in the repeat runs; inconclusive means weak or mixed curves; inactive means flat fitted curve, though single readings scatter.

Test: qHTS assay to test for compound auto fluorescence at 590 nm (red) in HEK293 cells (AID 720679)
Conditions: red autofluorescence 540/590 nm; series mostly up to 91.3 µM; fluorescence, % of fluorescent control: at the top concentration
Description: National Center for Advancing Translational Sciences [NCATS]
NIH Chemical Genomics Center [NCGC]
U.S. Environmental Protection Agency [EPA]
National Institutes of Environmental Health Sciences [NIEHS]
National Toxicology Program [NTP]
U.S. Food and Drug Administration [FDA]
Compound auto fluorescence often interferes with screening of the compound library against various biological targets and signaling pathways. Some of these compounds may have fluorophoric properties. Such properties may interfere with the assay outputs resulting in false positives and/or negatives. To decrease such complications and ensure the compound activities are relevant in terms of biological response, the Tox21 10K compound library was screened for auto fluorescence.
From the fluorophores used as reporter signals in our screening assays, the auto fluorescence equivalencies of compounds against three fluorophores have been evaluated: Triamterene, Fluorescein and Rose Bengal sodium for blue, green and red fluorescence, respectively. The fluorescence intensities were measured using Excitation/Emission wavelengths at 405/460nm, 485/535nm and 540/590nm for blue, green and red labels, respectively. This assay includes the red fluorescence data.
Tox21 Assay Protocol Summary:
2,000 HEK293 cells in 5 uL of culture medium containing 10% dialyzed FBS per well were dispensed into black wall/clear bottom 1536-well plates using a Multidrop Combi Dispenser (Thermo Scientific). The assay plates were incubated for 4-5 hr at 37C to allow cell attachment to the well bottom, followed by the transfer of 23 nL compound or DMSO vehicle by a pintool work station (Kalypsys, San Diego, CA). After the assay plates were incubated overnight at 37C and 5% CO2, fluorescence intensities in the assay plates were measured by an Envision (PerkinElmer, Shelton, CT) plate reader using three labels for measuring blue, green and red fluorescence at […] 460, 535 and 590nm respectively.
On the % scale 0 is the no-effect control and ±100 the full control effect.

**Q.** With O=C(O)Cc1ccccc1Nc1c(Cl)cccc1Cl as the molecule, how does the Potency read?
**A.** inactive

**Q.** Which “fluorescence, % of fluorescent control” value does the source give for CC(C)=CCC1=C(O)c2ccccc2C(=O)C1=O here?
**A.** -0.28%

**Q.** For CCCCCCCCCCCCOC(=O)c1ccc(O)cc1, which “fluorescence, % of fluorescent control” value is on record?
**A.** -0.689%

**Q.** With CCC(C)[O-].CCC(C)[O-].CCOC(=O)/C=C(/C)[O-].[Al+3] as the molecule, how does the “fluorescence, % of fluorescent control” value read?
**A.** 0.152%

**Q.** With OC1CCCc2ccccc21 (stereo not given) as the molecule, how does the “fluorescence, % of fluorescent control” value read?
**A.** 0.65%

**Q.** With COC(=O)c1ccccc1C as the molecule, how does the “fluorescence, % of fluorescent control” value read?
**A.** -0.119%

**Q.** Which “fluorescence, % of fluorescent control” value does the source give for Cc1cc(C(C)(C)C)c(O)c(C)c1Cn1c(=O)n(Cc2c(C)cc(C(C)(C)C)c(O)c2C)c(=O)n(Cc2c(C)cc(C(C)(C)C)c(O)c2C)c1=O here?
**A.** -0.0823%

**Q.** For CC[N+](CC)(CC)CCOc1ccc(/C=C/c2ccccc2)cc1, which Potency is on record?
**A.** inactive

**Q.** For CCn1c2ccccc2c2cc([N+](=O)[O-])ccc21, which “fluorescence, % of fluorescent control” value is on record?
**A.** -0.309%

**Q.** Which “fluorescence, % of fluorescent control” value does the source give for ClCCl here?
**A.** 0.0767%

**Q.** Which “fluorescence, % of fluorescent control” value does the source give for S=C([S-])NCCNC(=S)[S-].S=C([S-])NCCNC(=S)[S-].[Mn+2].[Zn+2] here?
**A.** 0.263% [at 46 µM]

**Q.** For CC(C)OC(=O)C(O)(CC(=O)O)CC(=O)O, which “fluorescence, % of fluorescent control” value is on record?
**A.** 0.0593%

**Q.** With CC(=O)Oc1cc2c(s1)CCN(C(C(=O)C1CC1)c1ccccc1F)C2 (stereo not given) as the molecule, how does the “fluorescence, % of fluorescent control” value read?
**A.** 0.234% [at 46 µM]

**Q.** Which “fluorescence, % of fluorescent control” value does the source give for Cc1c(C)c2c(c(C)c1OC(=O)c1cccnc1)CC[C@@](C)(CCC[C@H](C)CCC[C@H](C)CCCC(C)C)O2 here?
**A.** -0.0269% [at 46 µM]

**Q.** Which “fluorescence, % of fluorescent control” value does the source give for O=C1NC(=O)[C@@H]2CC=CC[C@H]12 here?
**A.** 0.0176%

**Q.** With CCCCCCCCCCOC(=O)c1ccccc1C(=O)OCCCCCCCC as the molecule, how does the “fluorescence, % of fluorescent control” value read?
**A.** -0.666%

**Q.** For CCCCCCCCCCCCCCCC[N+](C)(C)CC, which Potency is on record?
**A.** inactive

**Q.** Which Potency does the source give for C=C(CC)C(=O)c1ccc(OCC(=O)O)c(Cl)c1Cl here?
**A.** inactive

**Q.** Which “fluorescence, % of fluorescent control” value does the source give for Clc1nnc(Cl)c2ccccc12 here?
**A.** -0.133%

**Q.** For Cc1ccc(N/N=c2\c(=O)cc/c(=N\Nc3ccc(S(=O)(=O)O)cc3)c2=O)c(C)c1, which “fluorescence, % of fluorescent control” value is on record?
**A.** 0.35%

**Q.** Which “fluorescence, % of fluorescent control” value does the source give for C1CCC(SSC2CCCCC2)CC1 here?
**A.** 0.0564%

**Q.** With Cc1cc(-n2nc3ccc(Cl)cc3n2)c(O)c(C(C)(C)C)c1 as the molecule, how does the “fluorescence, % of fluorescent control” value read?
**A.** 0.109% [at 46 µM]

**Q.** For Cc1ccc(C(C)C)cc2c(C)ccc1-2, which “fluorescence, % of fluorescent control” value is on record?
**A.** 0.18% [at 46 µM]

**Q.** For CCCCCC(C)OC(=O)COc1ccc(Cl)c2cccnc12 (stereo not given), which “fluorescence, % of fluorescent control” value is on record?
**A.** 0.04%

**Q.** Which “fluorescence, % of fluorescent control” value does the source give for CCCC(=O)OC(C)(C)Cc1ccccc1 here?
**A.** -0.4%

**Q.** Which “fluorescence, % of fluorescent control” value does the source give for NC(=S)NC(N)=S here?
**A.** 0.284%

**Q.** For Nc1cc(Cl)c(O)c(Cl)c1, which “fluorescence, % of fluorescent control” value is on record?
**A.** 0.195%

**Q.** Which “fluorescence, % of fluorescent control” value does the source give for Cl[Si](Cl)(c1ccccc1)c1ccccc1 here?
**A.** -0.211% [at 95.7 µM]

**Q.** With O=C(Oc1ccccc1)Oc1ccccc1 as the molecule, how does the “fluorescence, % of fluorescent control” value read?
**A.** 0.0353%

**Q.** Which “fluorescence, % of fluorescent control” value does the source give for CCc1ccc(Br)cc1 here?
**A.** -0.672% [at 95.7 µM]

**Q.** For C=CC(C)(CCC=C(C)C)OC=O (stereo not given), which “fluorescence, % of fluorescent control” value is on record?
**A.** 0.0777%

**Q.** With c1cnccn1 as the molecule, how does the “fluorescence, % of fluorescent control” value read?
**A.** -0.163% [at 95.7 µM]

**Q.** Which fluorescence, % of fluorescent control does the source give for Cc1cc(C(C)(C)C)cc(C)c1CC1=NCCN1 here?
**A.** 0.279% [at 18.6 µM]

**Q.** Which “fluorescence, % of fluorescent control” value does the source give for [Cl][Pt-2]([Cl])([Cl])[Cl] here?
**A.** -0.119%

**Q.** With O=C(O)c1cc(O)c2ccccc2c1O as the molecule, how does the “fluorescence, % of fluorescent control” value read?
**A.** 0.175%

**Q.** Which “fluorescence, % of fluorescent control” value does the source give for COc1ccc(-c2coc3cc(O)ccc3c2=O)cc1 here?
**A.** 0.119%

**Q.** Which Potency does the source give for C#C[C@]1(OC(C)=O)CC[C@H]2[C@@H]3CCC4=C[C@@H](OC(C)=O)CC[C@@H]4[C@H]3CC[C@@]21C here?
**A.** inactive

**Q.** Which “fluorescence, % of fluorescent control” value does the source give for Cc1nc(-c2ccc(Cl)cc2)oc1COC(C)(C)C(=O)O here?
**A.** 0.144% [at 46 µM]

**Q.** With CCCCNS(=O)(=O)c1ccc(C)cc1 as the molecule, how does the “fluorescence, % of fluorescent control” value read?
**A.** 0.148%

**Q.** Which “fluorescence, % of fluorescent control” value does the source give for Cc1cc(=O)oc2cc(O)cc(O)c12 here?
**A.** -0.469%
